# Many of the other results were omitted from the sample, so hits are more common in it than they were.
# Anesthetic bind: qHTS Assay for Identification of Novel General Anesthetics. Ferritin light chain (Equus caballus), P02791. apoferritin/1-aminoanthracene competitive binding, fluorescence. Potency, µM (top dose mostly 77.5 µM), inactives show at the top dose activity change, negative = displacement, usual class: inhibitors. actives 0.074% (n = 350,000); note: potency is the fitted concentration of half-maximal effect; nearly all actives have a fitted effect of over 20% in size
# Target sequence (P02791 2-175 limits assumed): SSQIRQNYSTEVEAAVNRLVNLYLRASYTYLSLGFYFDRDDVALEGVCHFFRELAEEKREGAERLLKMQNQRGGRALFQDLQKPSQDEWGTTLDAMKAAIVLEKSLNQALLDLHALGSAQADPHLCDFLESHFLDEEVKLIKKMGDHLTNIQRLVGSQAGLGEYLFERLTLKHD
#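 Horse-spleen apoferritin (10 uM) was mixed with 50% saturated 1-aminoanthracene in PBS, exposed to compounds for 10 min at room temperature, and read for fluorescence (ex 380 nm, em 535 nm). Competitive displacement was fitted with a four-parameter Hill equation.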
# JMJD2E inh: qHTS Assay for Inhibitors of Human Jumonji Domain Containing 2E (JMJD2E) | JMJD2E catalytic domain, FDH-coupled NADH fluorescence (FDH is formaldehyde dehydrogenase) | Potency, µM (highest dose often 57.1 µM), inactives show at the top dose activity change, negative = inhibition, most hits filed as inhibitors | Lysine-specific demethylase 4E (Homo sapiens), B2RXH2 | actives 1.6% (n = 230,000); active = well fitted inhibition curve with a large enough effect, not every such curve was filed as active; inconclusive = small, poorly fitted or top-dose-only effect, or another doubt; inactive = no such curve, though single readings can be large or run the other way;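 note: potency is the fitted concentration of half-maximal effect; 0% = wells with enzyme and -100% = buffer wells without enzyme; nearly all actives have a fitted effect of over 50% in size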
# Eya2 inh: qHTS Assay for Inhibitors of the Phosphatase Activity of Eya2; recombinant Eya2, OMFP fluorescence dephosphorylation (OMFP is methylfluorescein phosphate); AID 488837, 2010; Protein phosphatase EYA2 (Homo sapiens), O00167; actives 0.006% (n = 330,000); Potency, µM (doses to about 76.9 µM), for the others: at the highest dose activity, negative = inhibition, actives largely listed as inhibitors; note: potency is the fitted concentration of half-maximal effect
#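 Eya2 protein (added as 0.2 uM solution) was preincubated with compound for 10 min at ambient temperature in 50 mM HEPES pH 7.5, 50 mM NaCl, 5 uM MgCl2, 0.05% BSA, 1 mM DTT. OMFP (added at 50 uM) then reacted 10 min; fluorescence read at 485/525 nm.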
# CtBP-E1A inh: qHTS Assay for Inhibitors of the CtBP/E1A Interaction; activity change, % (test concentration not listed); actives 0.49% (n = 340,000); CtBP / adenovirus E1A interaction (AlphaScreen); AlphaScreen GST-E1A/His-CtBP binding, 1536-well; stronger effect = lower value; in the data active = activity change below about -65%; inconclusive = mostly about -30% to -63%
#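 Steps: dispense buffer (Tris pH 8.0, NaCl 300 mM, TCEP 1 mM, BSA, Tween 20); add 5X protein mix (GST-E1A, His-CtBP, 125 nM each); pin 23 nL compound; 2 h at 37 °C, dark; add 5X beads (50 ug/mL); 1 h; read.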
# Six1-Eya2 inh: qHTS Assay for Inhibitors of the Six1/Eya2 Interaction; Homeobox protein SIX1 (Homo sapiens) + Protein phosphatase EYA2 (Homo sapiens), …; AlphaScreen GST-Six1/His-Eya2 binding, biochemical; stronger effect = lower value; activity change, % (test concentration not listed); actives 0.56% (n = 360,000); AID 651725, 2012; in the data active = activity change below about -65%; inconclusive = mostly about -30% to -63%
#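 AlphaScreen with GST-Six1 and His-Eya2 (5X mix: 250 nM and 500 nM), glutathione donor and nickel acceptor beads; buffer 50 mM Tris pH 8.0, 300 mM NaCl, 1 mM TCEP; 1 h at 37 C in the dark.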
# GALK inhibitor: qHTS Assay for Inhibitors of Human Galactokinase (GALK); P51570; Purified GALK, Kinase-Glo residual ATP luminescence; Potency, µM (doses to about 57.5 µM), without a hit: at the top dose activity change, negative = inhibition, most hits filed as inhibitors; actives 0.007% (n = 270,000); AID 1868, 2009; note: potency is the fitted concentration of half-maximal effect
# Target sequence (P51570 whole entry, looked up): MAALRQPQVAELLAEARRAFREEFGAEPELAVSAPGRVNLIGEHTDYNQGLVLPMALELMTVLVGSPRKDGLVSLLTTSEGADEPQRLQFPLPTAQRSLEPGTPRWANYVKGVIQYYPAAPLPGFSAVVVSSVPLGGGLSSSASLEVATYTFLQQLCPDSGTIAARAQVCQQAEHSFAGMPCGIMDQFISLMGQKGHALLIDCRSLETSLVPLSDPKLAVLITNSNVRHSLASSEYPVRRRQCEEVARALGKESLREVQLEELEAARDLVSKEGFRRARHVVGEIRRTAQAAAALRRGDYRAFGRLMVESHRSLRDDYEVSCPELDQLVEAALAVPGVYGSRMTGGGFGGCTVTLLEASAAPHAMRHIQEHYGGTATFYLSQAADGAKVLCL
#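 The enzyme phosphorylates galactose (100 uM) using ATP (35 uM); inhibition is detected as higher residual ATP, quantified by bioluminescence after 1 h reaction at room temperature, pH 8.0.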
# * marks the source's active call; other numbers are inactive results; ? = inconclusive; / = no result shown; [ ] = another dose, or the depositor's remark. Unless noted, calls come from the whole dose curve; as a rule, active = well fitted curve in the direction sought with a large enough effect; inconclusive = small, poorly fitted or top-dose-only effect, or another doubt; inactive = no such curve, though single readings can be large; an effect the other way counts as inactive or inconclusive. Unless noted, % is set by controls: 0 for no effect and ±100 for the full control effect.
SMILES,Anesthetic bind,JMJD2E inh,Eya2 inh,CtBP-E1A inh,Six1-Eya2 inh,GALK inhibitor
CC(Oc1ccc(O)cc1)(P(=O)(O)O)P(=O)(O)O,/,1.6µM*,/,/,/,/
CCOc1cc(CNC(=O)CN2CCSc3ccccc32)cc(OCC)c1OCC,-13%,/,/,/,/,/
C/C(CC(C)C)=N/Nc1ccc([N+](=O)[O-])cc1[N+](=O)[O-],-7%,4%,24%,/,?,-1%
CCC1CN(C(=O)Nc2ccc(C(=O)O)cc2)c2cc(Cl)ccc2O1 (stereo not given),-4%,/,/,/,/,/
CCCCCCCCCCC(C)=O,5%,/,/,/,/,/
COC(=O)c1cccc(C23CC4(C2)[C@H](CN(Cc2ccc(-c5ccccc5)cc2)[C@@H]4c2ccccc2)C3c2ccc(C(F)(F)F)cc2)c1 (stereo not given in full),-4%,20µM*,3%,/,-7,4%
O=[N+]([O-])c1ccc(O)c(N=Cc2sc3ccccc3c2O)c1,-14%,7.1µM*,0%,-2,0,/
Clc1nc(-c2ccccn2)nc2scc(-c3ccccc3)c12,-2%,0%,-11%,-9,-73*,0%
COc1cc(CCNc2ccc3nnc(-c4ccccc4)n3n2)cc(OC)c1OC,-2%,-5%,7%,-90*,-80*,/
Cc1noc(C)c1-c1ccc2ncnc(NCc3ccc(C(F)(F)F)cc3)c2c1,-18%,/,/,/,/,/
O=S(=O)(Cc1ccccc1Cl)N1CCCC1,-12%,-6%,6%,-79*,2,0%
COc1ccccc1N1CCN(Cc2cc(Br)c(O)c3ncccc23)CC1,-13%,25µM*,-14%,-85*,-92*,-1%
S=c1[nH]nc(-c2ccccn2)n1/N=C/c1ccco1,-1%,-8%,-4%,0,-74*,5%
O=C(/C=C/c1ccco1)c1ccc(NC(=O)C23CC4CC(CC(C4)C2)C3)cc1,?,32µM*,-6%,6,-3,-2%
CNc1ccccc1C(=O)OC,6%,22µM*,15%,8,3,5%
O=C(Nc1ccc(S(=O)(=O)Nc2ncccn2)cc1)c1ccc2ncsc2c1,-3%,3.2µM*,6%,5,-19,-12%
CCOC(=O)c1ncccc1NC(=O)CC(=O)Nc1cccnc1C(=O)OCC,/,/,/,/,-95*,/
CC1CCN(C2=C(NS(=O)(=O)c3ccc(Cl)cc3)C(=O)c3ccccc3C2=O)CC1,-24%,-9%,1%,?,-30,3%
Cc1cc(C(=O)NNC(=S)NC(=O)/C=C/c2ccccc2Cl)n[nH]1,-15%,7.9µM*,-5%,-99*,-91*,0%
O=c1[nH][nH]c2c(N=Cc3ccccc3O)ccc(F)c12,6%,-11%,2%,-91*,?,/
Cc1ccc(N2NC(=O)/C(=C/c3ccc(-c4ccc(Cl)c(C(=O)O)c4)o3)C2=O)cc1C,-1%,-4%,-1%,4,6,0%
CC(C)CC(=O)Nc1nc2c(s1)CC(C(C)(C)C)CC2 (stereo not given),-8%,/,/,/,/,/
O=C(O)/C=C/c1ccc([N+](=O)[O-])o1,-13%,-2%,-7%,-20,-16,10%
Cc1noc(Cn2c(=O)c3ccccc3n(CC(=O)Nc3ccccc3C(F)(F)F)c2=O)n1,-3%,/,/,/,/,/
CCS(=O)(=O)N1Cc2ccccc2CC1C(=O)Nc1nc2c(C)cccc2s1 (stereo not given),-12%,25µM*,0%,-5,-1,-2%
SMILES,Anesthetic bind,JMJD2E inh,Eya2 inh,CtBP-E1A inh,Six1-Eya2 inh,GALK inhibitor
COc1ccc2c(c1)CC/C(=C\Nc1ccc3c(c1)OCO3)C2=O,-23%,?,14%,2,-10,-1%
O=c1c2c(-c3ccccc3)csc2ncn1/N=C/c1ccc(O)c([N+](=O)[O-])c1,?,-1%,-17%,/,2,8%
COc1cccc(CNC(=O)c2ccc3c(c2)nc2n3CCC(C)C2)c1 (stereo not given),3%,/,/,/,/,/
C[C@@H](/C=C\c1cccc(Oc2ccc(F)cc2)c1)N(O)C(N)=O,/,-20%,/,/,/,/
C/C(=N\NC(=S)Nc1ccc(C)cc1)c1cccc(N)c1,-23%,1%,12%,-11,-9,-1%
Cc1ccc(NC2c3ncccc3C(=O)N2c2ccccc2C)cc1C (stereo not given),-12%,14µM*,8%,16,-12,-5%
CC(C)C(=O)NC(c1cccs1)c1cc([N+](=O)[O-])c2cccnc2c1O (stereo not given),1%,-6%,-1%,-91*,-97*,0%
COc1ccc(OC)c(CCNC(=O)Cn2sc3nc(C)cc(C)c3c2=O)c1,-8%,28µM*,15%,/,/,2%
Cc1c2cc(O)c(=O)cc-2oc2cc(O)c(O)cc12,1%,?,?,-94*,-89*,0%
COc1cc2cc(-c3ccc(O)cc3O)nc(C)c2cc1OC,4%,/,-6%,-86*,?,-3%
O=S(=O)(Nc1nccs1)c1ccc(NCc2cc(Br)cc(Br)c2O)cc1,-5%,7%,-21%,/,-90*,3%
O=C(Cn1c2[n+](c3ccc(C(F)(F)F)cc31)CCCCC2)Nc1ccc(Br)cc1,-13%,-29%,-5%,7,3,6%
COc1cc(/C=C(\C#N)C(=O)c2ccc(O)c(O)c2)cc(I)c1O,/,10µM*,?,-6,?,/
COC(=O)c1ccc(CC(=O)c2c(C)cc(O)cc2O)o1,-13%,18µM*,-5%,0,3,5%
N#Cc1ccc(N=c2ssnc2Cl)cc1,-16%,?,-31%,-3,1,-3%
O=S(=O)(O)c1cc(Cl)cc(N=Nc2ccc(O)cc2O)c1O,/,/,/,-90*,-92*,/
O=C(Cn1nc(Cc2ccncc2)c2ccccc2c1=O)N1CCc2ccccc2C1,7%,-1%,-1%,-68*,-19,-2%
CSc1nc(-c2ccc(Cl)cc2Cl)[nH]c(=O)c1C#N,-10%,10%,13%,?,-72*,0%
CN(Cc1ccccc1)C(=O)CN1C(=O)CSc2ccc(S(=O)(=O)N3CCOCC3)cc21,-2%,/,/,/,/,/
O=C(CNS(=O)(=O)c1ccc([N+](=O)[O-])cc1)N/N=C/c1ccc(O)cc1O,0%,/,3%,?,-73*,/
Cc1c(Cl)cccc1NC(=O)C1CCCN(c2nnc(-n3c(C)ccc3C)s2)C1 (stereo not given),-12%,/,/,/,/,/
